This is an account of results in PubChem BioAssay (NCI).

Among the test systems are SK-MEL-2 melanoma; EKVX NSCLC; SN12C renal; UO-31 renal; TK-10 renal; ACHN renal; CAKI-1 renal; A498 renal; CCRF-CEM leukemia; MOLT-4 leukemia; SR leukemia; RPMI-8226 leukemia; OVCAR-5 ovarian; OVCAR-4 ovarian; IGROV1 ovarian; HS 578T breast; NCI/ADR-RES ovarian; OVCAR-8 ovarian; SK-OV-3 ovarian; OVCAR-3 ovarian.
Assay in all cases: NCI-60 one-dose screen, 48 h (100 = growth as untreated, 0 = no growth, -100 = all killed)
Common to all, as to settings: 10 µM

SMILES strings stand for the structures. This is part of a sample that, as a whole, favours compounds with a hit. Of some 83,000 tested, about 20% had one in any assay.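 Single-dose data. Exposure time 48 hours. Values below 10 considered active.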 Values without a mark were called inactive. Active and inactive are the calls of the source.

Turning to `c1ccc(CCCCc2ccc3ccccc3n2)cc1`, the growth in the assay on SK-MEL-2 melanoma is 94.3%; in the assay on EKVX NSCLC, 98.1%; in the assay with SN12C renal, 105%; in the assay on UO-31 renal, 91.4%; in the assay on TK-10 renal, 90.2%; with ACHN renal, 103%. For the same compound, the growth in the assay on CAKI-1 renal was 99.4%; in the assay with A498 renal, 94.5%; with CCRF-CEM leukemia, 99.8%; with MOLT-4 leukemia, 97.3%; in the assay with SR leukemia, 99.7%; in the assay on RPMI-8226 leukemia, 103%. Moreover, the growth with OVCAR-5 ovarian was 97.9%; in the assay with OVCAR-4 ovarian, 111%; with IGROV1 ovarian, 100%; with HS 578T breast it was 98.7%; in the assay on NCI/ADR-RES ovarian, 102%.
Turning to `CC(=O)Nc1ccc2c(c1)C(=O)c1cccc(C(=O)O)c1-2`, the growth with SK-MEL-2 melanoma was 115%; with EKVX NSCLC, 107%; in the assay on SN12C renal it was 109%; with UO-31 renal, 111%; in the assay with TK-10 renal, 116%; in the assay on ACHN renal it was 105%. Also, the growth in the assay with CAKI-1 renal was 94.9%; in the assay with A498 renal it was 120%; with CCRF-CEM leukemia it was 103%; in the assay with MOLT-4 leukemia, 107%; in the assay with SR leukemia it was 123%; with RPMI-8226 leukemia it was 105%. The growth in the assay with OVCAR-8 ovarian was 106%; in the assay on OVCAR-5 ovarian it was 103%; in the assay with SK-OV-3 ovarian it was 108%; with IGROV1 ovarian it was 135%; in the assay with OVCAR-3 ovarian, 118%; in the assay with HS 578T breast, 109%. Moreover, the growth in the assay on NCI/ADR-RES ovarian is 107%.
As to `CC1OC2CC(=O)OC2C2=C1C(=O)c1c(O)c3c(c(O)c1C2=O)C1CC(O)C3(O)C(C)O1` (stereo not drawn), the growth in the assay on SK-MEL-2 melanoma is -55.7% (active); with EKVX NSCLC it was 13.1%; in the assay with SN12C renal it was -33% (active); with UO-31 renal, 1.82% (active); in the assay on TK-10 renal, -16.6% (active); in the assay with ACHN renal, -16.2% (active). The growth in the assay on CAKI-1 renal was 8.24% (active); with A498 renal, -18.1% (active); in the assay with CCRF-CEM leukemia, 12%; with MOLT-4 leukemia, -21.7% (active); with RPMI-8226 leukemia, -6.28% (active); in the assay on OVCAR-8 ovarian, 5.64% (active). Also, the growth was -47.3% (active) with OVCAR-5 ovarian; -99.6% (active) with OVCAR-4 ovarian; 8.13% (active) with SK-OV-3 ovarian; -36.7% (active) in the assay on IGROV1 ovarian; -34.1% (active) in the assay with OVCAR-3 ovarian; -12.3% (active) with HS 578T breast. Further, the growth in the assay on NCI/ADR-RES ovarian was 1.39% (active).
As to `CCOC(=O)c1cocc1C(=O)O`, the growth in the assay on SK-MEL-2 melanoma was 105%; with EKVX NSCLC it was 103%; with SN12C renal, 105%; in the assay with UO-31 renal, 93.3%; with TK-10 renal, 118%; in the assay with ACHN renal, 111%. For the same compound, the growth in the assay on CAKI-1 renal was 107%; in the assay on A498 renal, 112%; in the assay with CCRF-CEM leukemia, 74.1%; in the assay on MOLT-4 leukemia, 86.5%; in the assay on RPMI-8226 leukemia, 114%; in the assay on OVCAR-8 ovarian it was 105%. The growth in the assay with OVCAR-5 ovarian is 105%; in the assay on OVCAR-4 ovarian, 100%; with SK-OV-3 ovarian, 106%; in the assay with IGROV1 ovarian, 113%; in the assay on OVCAR-3 ovarian, 103%; in the assay with HS 578T breast, 100%. The growth in the assay with NCI/ADR-RES ovarian was 107%.
Consider `O=C(COc1cccc(/C=C2\CSc3ccccc3C2=O)c1)c1ccc(Cl)cc1`, for which the growth in the assay on SK-MEL-2 melanoma was -71.6% (active); in the assay with EKVX NSCLC, 68.1%; in the assay with SN12C renal, -6.61% (active); in the assay with UO-31 renal it was -79% (active); with TK-10 renal, -4.52% (active); in the assay with ACHN renal, -65.6% (active). In addition, the growth in the assay on CAKI-1 renal is -65.2% (active); with A498 renal it was 54%; in the assay on CCRF-CEM leukemia, -51.6% (active); with MOLT-4 leukemia it was -67.3% (active); in the assay on RPMI-8226 leukemia, -64.5% (active); in the assay on OVCAR-8 ovarian it was -4.69% (active). For the same compound, the growth was 19.5% in the assay with OVCAR-5 ovarian; 80.9% in the assay on OVCAR-4 ovarian; 104% in the assay with SK-OV-3 ovarian; 57.5% in the assay on OVCAR-3 ovarian; -25.5% (active) with HS 578T breast; 7.16% (active) in the assay on NCI/ADR-RES ovarian.
`CC1(C)N=C(N)N=C(N)N1c1cccc(C#N)c1`: the growth in the assay on SK-MEL-2 melanoma is 79.1%; with EKVX NSCLC, 67%; with SN12C renal, 94.3%; in the assay on UO-31 renal, 77.9%; in the assay on TK-10 renal, 62.4%; in the assay on ACHN renal it was 37.1%. Besides, the growth in the assay on CAKI-1 renal is 95.2%; in the assay with A498 renal, 69.8%; in the assay with CCRF-CEM leukemia, 35.7%; with MOLT-4 leukemia, 31.2%; in the assay on OVCAR-8 ovarian it was 33.8%; in the assay on OVCAR-5 ovarian it was 51%. The growth in the assay on OVCAR-4 ovarian is 97.3%; in the assay on SK-OV-3 ovarian, 82.9%; with IGROV1 ovarian, 42.6%; in the assay on OVCAR-3 ovarian, 60.7%; with HS 578T breast, 88.2%; with NCI/ADR-RES ovarian, 75%.
Consider `OC(CNc1ccnc2cc(Cl)ccc12)CNC1CCCCC1` (stereo not drawn), for which the growth in the assay on SK-MEL-2 melanoma was 91.8%; in the assay on EKVX NSCLC, 88.1%; in the assay with SN12C renal, 85.9%; with UO-31 renal it was 61.2%; in the assay on TK-10 renal, 96.1%; in the assay on ACHN renal, 81.8%. The growth is 71.2% in the assay on CAKI-1 renal; 59.6% in the assay on A498 renal; 80.5% with CCRF-CEM leukemia; 23.1% with SR leukemia; 65% in the assay with RPMI-8226 leukemia; 87.4% in the assay on OVCAR-5 ovarian. In addition, the growth with OVCAR-4 ovarian was 76%; with SK-OV-3 ovarian, 85.1%; in the assay on IGROV1 ovarian, 103%; in the assay on OVCAR-3 ovarian it was 89.4%; in the assay on HS 578T breast it was 83.8%; with NCI/ADR-RES ovarian it was 90.7%.
